# The entries come from a sample that favours the strongest signals as a whole.
# B1: EEA (Euonymus europaeus) (protein)
# chain: MASTIIATGPTYRVYCRAAPNYNMIVGKGVAFLAPIDETNELQYWYKDDTYSYIKDEAGLPAFSLVNKATGLTLKHSNHHPVPVKLVTYNPNVVDESVLWSQADDRGDGYSAIRSLTNPASHLEAAPLNDWSYNGAIIMGGVWIDAYNQQWKIEPHTG
# Tests used:
# Assay in all cases: glycan array binding signal (z-score within array); higher = stronger binding
# Settings in all cases: glycan notation: IUPAC condensed, linker removed
# [1] = target: Gal(b1-4)GlcNAc(b1-3)Gal(b1-4)GlcNAc(b1-3)Gal(b1-4)GlcNAc(b1-3)Gal(b1-4)GlcNAc(b1-3)Gal(b1-4)GlcNAc(b1-3)Gal(b1-4)GlcNAc(b1-2)Man(a1-3)[Gal(b1-4)GlcNAc(b1-3)Gal(b1-4)GlcNAc(b1-3)Gal(b1-4)GlcNAc(b1-3)Gal(b1-4)GlcNAc(b1-3)Gal(b1-4)GlcNAc(b1-3)Gal(b1-4)GlcNAc(b1-2)Man(a1-6)]Man(b1-4)GlcNAc(b1-4)GlcNAc
# Summary of the method: (§1)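 Columns mapping to the same glycan were averaged after glycan names were converted to IUPAC-condensed notation. The data come from 3228 arrays in the Consortium for Functional Glycomics database, limited to those with an available protein sequence. Binding is reported as a within-array Z-score averaged across arrays of one protein sequence and across linkers.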
# Gal3S(b1-4)GlcNAc = target: Gal3S(b1-4)GlcNAc
# Summary of the method: as §1
# Gal3S(b1-4)GlcNAc6S = target: Gal3S(b1-4)GlcNAc6S
# Summary of the method: as §1
# Gal6S(b1-4)GlcNAc6S = target: Gal6S(b1-4)GlcNAc6S
# Summary of the method: as §1
# GalNAc(b1-3)Gal = target: GalNAc(b1-3)Gal
# Summary of the method: as §1
# [2] = target: GalNAc(b1-4)GlcNAc(b1-2)Man(a1-3)[GalNAc(b1-4)GlcNAc(b1-2)Man(a1-6)]Man(b1-4)GlcNAc(b1-4)GlcNAc
# Summary of the method: as §1
# [3] = target: GlcNAc(b1-2)Gal(b1-3)GalNAc
# Summary of the method: as §1
# [4] = target: GlcNAc(b1-2)Man(a1-3)[GlcNAc(b1-2)Man(a1-6)]Man(b1-4)GlcNAc(b1-4)GlcNAc
# Summary of the method: as §1
# [5] = target: GlcNAc(b1-2)Man(a1-3)[GlcNAc(b1-4)][GlcNAc(b1-2)Man(a1-6)]Man(b1-4)GlcNAc(b1-4)GlcNAc
# Summary of the method: as §1
# [6] = target: GlcNAc(b1-2)[GlcNAc(b1-6)]Man(a1-6)[GlcNAc(b1-2)Man(a1-3)]Man(b1-4)GlcNAc(b1-4)[Fuc(a1-6)]GlcNAc
# Summary of the method: as §1
# [7] = target: GlcNAc(b1-3)Gal(b1-4)GlcNAc(b1-3)Gal(b1-4)GlcNAc(b1-3)Gal(b1-4)GlcNAc(b1-3)Gal(b1-4)GlcNAc(b1-2)Man(a1-3)[GlcNAc(b1-3)Gal(b1-4)GlcNAc(b1-3)Gal(b1-4)GlcNAc(b1-3)Gal(b1-4)GlcNAc(b1-3)Gal(b1-4)GlcNAc(b1-2)Man(a1-6)]Man(b1-4)GlcNAc(b1-4)[Fuc(a1-6)]GlcNAc
# Summary of the method: as §1
# GlcNAc(b1-6)GalNAc = target: GlcNAc(b1-6)GalNAc
# Summary of the method: as §1
# Kdn(a2-3)Gal(b1-4)Glc = target: Kdn(a2-3)Gal(b1-4)Glc
# Summary of the method: as §1
# [8] = target: Neu5Ac(a2-3)Gal(b1-3)GlcNAc(b1-6)GalNAc
# Summary of the method: as §1
# [9] = target: Neu5Ac(a2-3)Gal(b1-3)GlcNAc6S
# Summary of the method: as §1
# [10] = target: Neu5Ac(a2-3)Gal(b1-3)[Fuc(a1-4)]GlcNAc(b1-3)Gal(b1-3)[Fuc(a1-4)]GlcNAc
# Summary of the method: as §1
# [11] = target: Neu5Ac(a2-3)Gal(b1-4)GlcNAc(b1-2)[Neu5Ac(a2-3)Gal(b1-4)GlcNAc(b1-6)]Man(a1-6)[Neu5Ac(a2-3)Gal(b1-4)GlcNAc(b1-2)Man(a1-3)]Man(b1-4)GlcNAc(b1-4)GlcNAc
# Summary of the method: as §1
# [12] = target: Neu5Ac(a2-3)Gal(b1-4)[Fuc(a1-3)]GlcNAc(b1-6)[Gal(b1-3)]GalNAc
# Summary of the method: as §1
# [13] = target: Neu5Ac(a2-3)Gal6S(b1-4)GlcNAc
# Summary of the method: as §1
# [14] = target: Neu5Ac(a2-3)[GalNAc(b1-4)]Gal(b1-4)GlcNAc(b1-3)GalNAc
# Summary of the method: as §1
# [15] = target: Neu5Ac(a2-6)Gal(b1-3)GlcNAc(b1-3)[Gal(b1-4)GlcNAc(b1-6)]Gal(b1-4)Glc
# Summary of the method: as §1
# [16] = target: Neu5Ac(a2-6)Gal(b1-4)GlcNAc(b1-2)Man(a1-6)[Gal(b1-4)GlcNAc(b1-2)Man(a1-3)]Man(b1-4)GlcNAc(b1-4)GlcNAc
# Summary of the method: as §1
# [17] = target: Neu5Ac(a2-6)Gal(b1-4)GlcNAc(b1-2)[Neu5Ac(a2-6)Gal(b1-4)GlcNAc(b1-6)]Man(a1-6)[Neu5Ac(a2-6)Gal(b1-4)GlcNAc(b1-2)Man(a1-3)][GlcNAc(b1-4)]Man(b1-4)GlcNAc(b1-4)GlcNAc
# Summary of the method: as §1
# [18] = target: Neu5Ac(a2-8)Neu5Ac(a2-3)Gal(b1-4)GlcNAc
# Summary of the method: as §1
# [19] = target: Neu5Ac(a2-8)Neu5Ac(a2-8)Neu5Ac(a2-3)[GalNAc(b1-4)]Gal(b1-4)Glc
# Summary of the method: as §1
# Neu5Gc(a2-3)Gal(b1-4)Glc = target: Neu5Gc(a2-3)Gal(b1-4)Glc
# Summary of the method: as §1
# [20] = target: Neu5Gc(a2-3)Gal(b1-4)GlcNAc(b1-3)Gal(b1-4)GlcNAc(b1-2)Man(a1-3)[Neu5Gc(a2-3)Gal(b1-4)GlcNAc(b1-3)Gal(b1-4)GlcNAc(b1-2)Man(a1-6)]Man(b1-4)GlcNAc(b1-4)GlcNAc
# Summary of the method: as §1
# [21] = target: Neu5Gc(a2-3)Gal(b1-4)[Fuc(a1-4)]GlcNAc
# Summary of the method: as §1
binder,measurement,setting,value
B1,glycan array binding signal (z-score),[1],-0.159
same,glycan array binding signal (z-score),Gal3S(b1-4)GlcNAc,-0.217
same,glycan array binding signal (z-score),Gal3S(b1-4)GlcNAc6S,-0.14
same,glycan array binding signal (z-score),Gal6S(b1-4)GlcNAc6S,-0.097
same,glycan array binding signal (z-score),GalNAc(b1-3)Gal,-0.178
same,glycan array binding signal (z-score),[2],0.509
same,glycan array binding signal (z-score),[3],-0.138
same,glycan array binding signal (z-score),[4],-0.152
same,glycan array binding signal (z-score),[5],-0.242
same,glycan array binding signal (z-score),[6],-0.204
same,glycan array binding signal (z-score),[7],-0.221
same,glycan array binding signal (z-score),GlcNAc(b1-6)GalNAc,-0.056
same,glycan array binding signal (z-score),Kdn(a2-3)Gal(b1-4)Glc,-0.177
same,glycan array binding signal (z-score),[8],-0.187
same,glycan array binding signal (z-score),[9],-0.092
same,glycan array binding signal (z-score),[10],-0.246
same,glycan array binding signal (z-score),[11],-0.137
same,glycan array binding signal (z-score),[12],-0.043
same,glycan array binding signal (z-score),[13],-0.212
same,glycan array binding signal (z-score),[14],0.46
same,glycan array binding signal (z-score),[15],-0.232
same,glycan array binding signal (z-score),[16],-0.233
same,glycan array binding signal (z-score),[17],-0.179
same,glycan array binding signal (z-score),[18],-0.253
same,glycan array binding signal (z-score),[19],-0.063
same,glycan array binding signal (z-score),Neu5Gc(a2-3)Gal(b1-4)Glc,-0.084
same,glycan array binding signal (z-score),[20],-0.183
same,glycan array binding signal (z-score),[21],-0.482
